The full data set covers some 8,800 targets. This sample favours those with a hit. About 0.5% of all pairs of compound and target were hits.

UniProt Q13409, sequence (Q13409 whole entry, looked up): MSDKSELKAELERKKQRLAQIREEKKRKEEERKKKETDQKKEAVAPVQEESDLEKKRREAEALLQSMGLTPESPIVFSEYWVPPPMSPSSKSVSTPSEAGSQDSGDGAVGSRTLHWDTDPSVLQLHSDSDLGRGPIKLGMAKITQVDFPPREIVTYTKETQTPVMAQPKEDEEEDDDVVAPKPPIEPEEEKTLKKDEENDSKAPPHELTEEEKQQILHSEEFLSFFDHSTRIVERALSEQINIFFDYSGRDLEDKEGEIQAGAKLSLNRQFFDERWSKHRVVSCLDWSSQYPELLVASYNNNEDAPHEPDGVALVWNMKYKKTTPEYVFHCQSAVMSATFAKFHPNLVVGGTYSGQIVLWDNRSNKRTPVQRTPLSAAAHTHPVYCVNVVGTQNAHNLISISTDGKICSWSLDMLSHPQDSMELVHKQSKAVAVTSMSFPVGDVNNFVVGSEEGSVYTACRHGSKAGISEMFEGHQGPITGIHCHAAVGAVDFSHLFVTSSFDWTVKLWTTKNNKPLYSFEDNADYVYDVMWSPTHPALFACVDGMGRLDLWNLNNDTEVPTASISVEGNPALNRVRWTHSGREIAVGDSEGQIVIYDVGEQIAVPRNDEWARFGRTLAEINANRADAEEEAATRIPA
UniProt Q06547, sequence (Q06547 whole entry, looked up): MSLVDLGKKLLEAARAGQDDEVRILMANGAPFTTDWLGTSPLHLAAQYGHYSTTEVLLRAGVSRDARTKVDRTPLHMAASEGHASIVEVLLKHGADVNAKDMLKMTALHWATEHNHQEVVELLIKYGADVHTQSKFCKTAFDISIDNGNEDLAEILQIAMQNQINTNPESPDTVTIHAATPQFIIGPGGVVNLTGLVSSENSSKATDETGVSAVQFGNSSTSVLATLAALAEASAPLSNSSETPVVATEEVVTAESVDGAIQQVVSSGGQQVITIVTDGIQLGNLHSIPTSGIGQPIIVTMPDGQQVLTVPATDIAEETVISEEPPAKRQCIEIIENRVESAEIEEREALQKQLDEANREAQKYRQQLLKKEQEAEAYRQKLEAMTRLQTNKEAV
UniProt O43768, sequence (O43768 whole entry, looked up): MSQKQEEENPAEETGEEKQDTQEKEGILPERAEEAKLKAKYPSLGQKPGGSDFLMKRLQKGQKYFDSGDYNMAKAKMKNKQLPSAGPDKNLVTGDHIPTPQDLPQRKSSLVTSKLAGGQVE
UniProt Q8IY81, sequence (Q8IY81 whole entry, looked up): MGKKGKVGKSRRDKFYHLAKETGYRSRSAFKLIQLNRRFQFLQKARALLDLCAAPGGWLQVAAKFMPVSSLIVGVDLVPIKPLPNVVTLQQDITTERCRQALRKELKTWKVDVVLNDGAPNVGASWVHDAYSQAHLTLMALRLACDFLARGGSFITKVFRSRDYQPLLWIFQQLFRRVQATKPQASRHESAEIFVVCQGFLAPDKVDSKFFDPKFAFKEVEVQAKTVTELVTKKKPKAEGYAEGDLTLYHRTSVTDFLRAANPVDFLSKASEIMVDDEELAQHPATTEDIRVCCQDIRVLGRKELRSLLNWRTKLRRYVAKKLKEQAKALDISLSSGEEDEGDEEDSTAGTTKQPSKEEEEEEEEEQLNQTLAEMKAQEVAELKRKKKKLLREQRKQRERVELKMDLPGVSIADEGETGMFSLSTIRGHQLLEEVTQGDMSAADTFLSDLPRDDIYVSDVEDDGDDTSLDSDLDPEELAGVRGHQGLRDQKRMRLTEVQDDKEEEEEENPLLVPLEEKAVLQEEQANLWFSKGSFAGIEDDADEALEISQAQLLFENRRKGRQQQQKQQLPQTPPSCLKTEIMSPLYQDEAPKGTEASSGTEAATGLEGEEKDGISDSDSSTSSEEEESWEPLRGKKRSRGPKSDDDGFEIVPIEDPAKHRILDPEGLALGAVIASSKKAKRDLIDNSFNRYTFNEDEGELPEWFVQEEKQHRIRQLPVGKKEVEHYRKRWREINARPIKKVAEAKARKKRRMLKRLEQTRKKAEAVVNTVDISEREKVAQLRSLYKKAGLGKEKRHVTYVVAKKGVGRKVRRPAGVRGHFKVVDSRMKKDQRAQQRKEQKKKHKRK
UniProt Q9Y5Q0, sequence (Q9Y5Q0 whole entry, looked up): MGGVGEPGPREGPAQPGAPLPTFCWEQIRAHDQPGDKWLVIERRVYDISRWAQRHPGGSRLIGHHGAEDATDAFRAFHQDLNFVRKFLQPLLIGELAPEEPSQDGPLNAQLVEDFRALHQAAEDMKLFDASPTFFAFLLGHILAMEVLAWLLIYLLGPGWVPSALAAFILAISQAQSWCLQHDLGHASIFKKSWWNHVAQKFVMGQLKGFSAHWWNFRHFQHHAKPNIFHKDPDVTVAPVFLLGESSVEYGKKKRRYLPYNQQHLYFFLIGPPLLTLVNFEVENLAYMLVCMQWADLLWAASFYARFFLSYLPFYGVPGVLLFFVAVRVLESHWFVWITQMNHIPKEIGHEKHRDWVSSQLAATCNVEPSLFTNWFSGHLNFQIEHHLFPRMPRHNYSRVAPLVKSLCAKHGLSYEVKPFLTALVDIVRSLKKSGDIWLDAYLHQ
UniProt Q8N9F7, sequence (Q8N9F7 whole entry, looked up): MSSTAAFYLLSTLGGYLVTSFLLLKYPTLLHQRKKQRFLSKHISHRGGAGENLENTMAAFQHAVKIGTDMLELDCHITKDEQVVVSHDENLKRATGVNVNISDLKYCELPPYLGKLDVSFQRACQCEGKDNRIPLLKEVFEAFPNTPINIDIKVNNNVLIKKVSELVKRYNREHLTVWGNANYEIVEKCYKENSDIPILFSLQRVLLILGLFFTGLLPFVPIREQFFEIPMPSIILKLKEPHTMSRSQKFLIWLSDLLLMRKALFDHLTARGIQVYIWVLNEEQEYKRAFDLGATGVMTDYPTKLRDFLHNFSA
UniProt Q9Y613, sequence (Q9Y613 whole entry, looked up): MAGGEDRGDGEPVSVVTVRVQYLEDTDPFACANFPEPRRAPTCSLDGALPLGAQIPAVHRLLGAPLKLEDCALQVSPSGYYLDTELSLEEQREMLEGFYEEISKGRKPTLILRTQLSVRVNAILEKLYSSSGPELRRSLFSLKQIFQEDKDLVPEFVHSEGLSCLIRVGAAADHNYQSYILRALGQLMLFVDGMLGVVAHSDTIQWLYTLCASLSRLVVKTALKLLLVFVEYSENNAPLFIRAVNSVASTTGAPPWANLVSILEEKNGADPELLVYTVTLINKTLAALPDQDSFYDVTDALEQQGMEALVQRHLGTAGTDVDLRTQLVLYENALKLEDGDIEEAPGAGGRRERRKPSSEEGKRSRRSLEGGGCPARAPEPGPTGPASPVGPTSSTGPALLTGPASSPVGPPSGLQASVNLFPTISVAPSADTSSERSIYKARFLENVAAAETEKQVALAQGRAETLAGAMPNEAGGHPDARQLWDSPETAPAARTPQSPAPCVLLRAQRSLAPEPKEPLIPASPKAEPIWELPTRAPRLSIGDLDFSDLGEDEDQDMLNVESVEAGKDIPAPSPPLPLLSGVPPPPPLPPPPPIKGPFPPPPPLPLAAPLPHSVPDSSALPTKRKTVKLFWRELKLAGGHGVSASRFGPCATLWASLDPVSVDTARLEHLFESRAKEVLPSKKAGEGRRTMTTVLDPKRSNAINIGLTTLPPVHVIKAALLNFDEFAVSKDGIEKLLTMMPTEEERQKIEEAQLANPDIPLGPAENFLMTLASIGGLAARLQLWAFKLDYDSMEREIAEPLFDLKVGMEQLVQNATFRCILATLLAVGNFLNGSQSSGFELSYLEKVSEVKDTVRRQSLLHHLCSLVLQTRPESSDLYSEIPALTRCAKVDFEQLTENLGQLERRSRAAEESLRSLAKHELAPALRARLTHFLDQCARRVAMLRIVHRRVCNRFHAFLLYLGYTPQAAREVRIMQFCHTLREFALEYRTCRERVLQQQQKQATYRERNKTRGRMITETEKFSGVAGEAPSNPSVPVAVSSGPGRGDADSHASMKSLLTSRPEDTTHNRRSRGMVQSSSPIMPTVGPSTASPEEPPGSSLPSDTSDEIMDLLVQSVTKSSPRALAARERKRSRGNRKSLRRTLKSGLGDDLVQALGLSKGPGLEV
UniProt Q9NX74, sequence (Q9NX74 whole entry, looked up): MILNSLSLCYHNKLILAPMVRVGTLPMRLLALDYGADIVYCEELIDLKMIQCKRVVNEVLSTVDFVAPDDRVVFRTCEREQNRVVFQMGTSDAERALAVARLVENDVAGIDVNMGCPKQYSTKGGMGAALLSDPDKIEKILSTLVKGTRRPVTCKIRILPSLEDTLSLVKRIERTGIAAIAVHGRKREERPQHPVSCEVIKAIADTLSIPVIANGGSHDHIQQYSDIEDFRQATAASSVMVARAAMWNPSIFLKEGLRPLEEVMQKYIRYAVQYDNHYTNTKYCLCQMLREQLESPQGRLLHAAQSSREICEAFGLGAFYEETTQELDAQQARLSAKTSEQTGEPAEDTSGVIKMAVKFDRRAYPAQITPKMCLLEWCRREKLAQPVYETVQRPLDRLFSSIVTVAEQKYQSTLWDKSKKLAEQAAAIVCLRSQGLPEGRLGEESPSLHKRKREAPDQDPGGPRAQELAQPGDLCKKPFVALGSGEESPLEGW
UniProt Q8NCA5, sequence (Q8NCA5 whole entry, looked up): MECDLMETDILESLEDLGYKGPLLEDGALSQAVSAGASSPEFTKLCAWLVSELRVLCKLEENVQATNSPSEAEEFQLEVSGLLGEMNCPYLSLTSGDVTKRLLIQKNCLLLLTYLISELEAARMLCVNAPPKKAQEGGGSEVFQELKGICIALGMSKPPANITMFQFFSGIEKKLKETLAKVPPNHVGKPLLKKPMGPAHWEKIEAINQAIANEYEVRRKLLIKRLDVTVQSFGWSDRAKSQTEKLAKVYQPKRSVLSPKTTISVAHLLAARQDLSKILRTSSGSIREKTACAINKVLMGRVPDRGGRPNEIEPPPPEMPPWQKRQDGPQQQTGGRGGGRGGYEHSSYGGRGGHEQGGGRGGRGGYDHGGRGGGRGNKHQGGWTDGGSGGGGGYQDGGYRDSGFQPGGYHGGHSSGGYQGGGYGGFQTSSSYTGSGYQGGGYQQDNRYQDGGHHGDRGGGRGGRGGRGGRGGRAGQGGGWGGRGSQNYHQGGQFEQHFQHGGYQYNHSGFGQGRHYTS

Compound in the first experiment: C1=CC2=C(C=CC(=C2)/C=C\3/C(=O)NC(=NCC4=CC=CS4)S3)N=C1
Put plainly: log2 fold change, soluble protein after heating vs DMSO (PISA); higher = thermal stabilisation; K562 lysate, 10 uM; active = over 0.2 and 3.5 SD of the protein, either way, in both replicates (recomputed). Summed up:
(§1)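 The values are log-two fold changes in thermal stability compared with solvent controls and come from duplicates. They were obtained by TMTpro 16plex LC-MS/MS, with channel sums equalised, on the supernatant after 21,000xg for 90 min. That supernatant came from crude K562 extract at 1 mg/mL protein treated with 10 μM compound for 30 min, heated for 3 min across 48°C-58°C, pooled and brought to 0.5% NP-40 at 4°C.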
As to FAU (UniProt E9PR30), the log2 fold change is -0.048 (inactive).
The same measure, in the same setting: next, FTSJ3 (UniProt Q8IY81): -0.014 (inactive); GALK1 isoform 2 (UniProt P51570): -0.076 (inactive); FHOD1 (UniProt Q9Y613): 0.048 (inactive).
On the same count and under the same terms, next, FNTB (UniProt P49356): 0.013 (inactive); ETHE1 (UniProt O95571): 0.021 (inactive).
The same measure, in the same setting: under GATAD2A isoform 3 (UniProt Q86YP4) stands -0.034 (inactive); under DYNC1I2 isoform 2 (UniProt Q13409), -0.088 (inactive); under EIF3I (UniProt Q13347), 0.001 (inactive).
Take ENSA isoform 3 (UniProt O43768): the log2 fold change was -0.013 (inactive).
With GDPD1 (UniProt Q8N9F7), the log2 fold change was 0.001 (inactive).
Still for that read-out and setting: next, EEF1A1, A0A087WVQ9: -0.069 (inactive); FAM98A (UniProt Q8NCA5): -0.048 (inactive); GEMIN5 (UniProt Q8TEQ6): 0.015 (inactive).
Still for that read-out and setting: under FXR2 (UniProt P51116) stands -0.042 (inactive); under ENO1 isoform 2 (UniProt P06733), -0.021 (inactive); under GABPB1 (UniProt Q06547), 0.028 (inactive).
On the same count and under the same terms, next, GABPB1 isoform 3 (UniProt Q06547): 0.016 (inactive); EIF2B4 (UniProt Q9UI10): -0.178 (inactive); FYN (UniProt P06241): 0.028 (inactive).
Take DUS2 (UniProt Q9NX74): the log2 fold change is 0.057 (inactive).
On the same count and under the same terms, next, FBXO45 (UniProt P0C2W1): 0.092 (inactive); EP400 isoform 5 (UniProt Q96L91): -0.023 (inactive); ECI2 (UniProt O75521): -0.011 (inactive).
Same read-out and setting: next, FBLL1 (UniProt A6NHQ2): 0.059 (inactive); FADS3 (UniProt Q9Y5Q0): 0.118 (inactive); FANCD2 isoform 1 (UniProt Q9BXW9): -0.049 (inactive).
The same measure, in the same setting: under DYRK1A (UniProt Q13627) stands 0.186 (inactive); under GGA2 (UniProt Q9UJY4), 0.016 (inactive).
DYNC1I2 isoform 5 (UniProt Q13409): the log2 fold change is 0.009 (inactive).
Still for that read-out and setting: next, EXOC1 (UniProt Q9NV70): -0.009 (inactive); FAM83A (UniProt Q86UY5): 0.038 (inactive); DST (UniProt Q03001): -0.03 (inactive).
For GCN1 (UniProt Q92616), the log2 fold change was 0.022 (inactive).
Same read-out and setting: next, FDX2 (UniProt Q6P4F2): 0.065 (inactive); ENO1, A0A2R8YEM5: -0.017 (inactive).

Compound in the next experiment: C1=CC2=NC=CN=C2C=C1/C=C/3\C(=O)NC(=O)S3
The description is as above. The essentials:
as §1
Take FAU (UniProt E9PR30): the log2 fold change is 0.016 (inactive).
Same read-out and setting: next, FTSJ3 (UniProt Q8IY81): -0.028 (inactive); GALK1 isoform 2 (UniProt P51570): -0.024 (inactive).
FHOD1 (UniProt Q9Y613): the log2 fold change was -0.02 (inactive).
For the target FNTB (UniProt P49356), the log2 fold change is -0.034 (inactive).
Same read-out and setting: under ETHE1 (UniProt O95571) stands 0.034 (inactive); under GATAD2A isoform 3 (UniProt Q86YP4), 0.003 (inactive); under DYNC1I2 isoform 2 (UniProt Q13409), -0.127 (inactive).
Still for that read-out and setting: next, EIF3I (UniProt Q13347): 0.022 (inactive); ENSA isoform 3 (UniProt O43768): -0.047 (inactive); GDPD1 (UniProt Q8N9F7): -0.041 (inactive).
Still for that read-out and setting: under EEF1A1, A0A087WVQ9 stands -0.016 (inactive).
For the target FAM98A (UniProt Q8NCA5), the log2 fold change was -0.02 (inactive).
The same measure, in the same setting: next, GEMIN5 (UniProt Q8TEQ6): 0.032 (inactive); FXR2 (UniProt P51116): 0.022 (inactive).
Consider ENO1 isoform 2 (UniProt P06733), for which the log2 fold change was -0.016 (inactive).
Still for that read-out and setting: under GABPB1 (UniProt Q06547) stands 0.035 (inactive); under GABPB1 isoform 3 (UniProt Q06547), 0.045 (inactive); under EIF2B4 (UniProt Q9UI10), -0.02 (inactive).
Consider FYN (UniProt P06241), for which the log2 fold change was -0.062 (inactive).
On the same count and under the same terms, under DUS2 (UniProt Q9NX74) stands 0.027 (inactive); under FBXO45 (UniProt P0C2W1), -0.099 (inactive); under EP400 isoform 5 (UniProt Q96L91), -0.042 (inactive).
The same measure, in the same setting: under ECI2 (UniProt O75521) stands 0.022 (inactive).
Still for that read-out and setting: next, FBLL1 (UniProt A6NHQ2): 0.075 (inactive); FADS3 (UniProt Q9Y5Q0): 0.016 (inactive).
Turning to FANCD2 isoform 1 (UniProt Q9BXW9), the log2 fold change is 0.01 (inactive).
Consider DYRK1A (UniProt Q13627), for which the log2 fold change was 0.175 (inactive).
As for GGA2 (UniProt Q9UJY4), the log2 fold change is 0.019 (inactive).
The same measure, in the same setting: under DYNC1I2 isoform 5 (UniProt Q13409) stands 0 (inactive).
On the same count and under the same terms, under EXOC1 (UniProt Q9NV70) stands 0.074 (inactive).
On the same count and under the same terms, under FAM83A (UniProt Q86UY5) stands -0.054 (inactive); under DST (UniProt Q03001), -0.042 (inactive); under GCN1 (UniProt Q92616), 0.054 (inactive).
With FDX2 (UniProt Q6P4F2), the log2 fold change is -0.009 (inactive).
Still for that read-out and setting: under ENO1, A0A2R8YEM5 stands 0.031 (inactive).
